Hits are enriched below; roughly 1.1% of the tested compounds scored in any of these assays.
NPSR antagonist = qHTS Assay for Antagonists of the Neuropeptide S Receptor: cAMP Signal Transduction. CHO-NPSR cells, cAMP TR-FRET, antagonist mode. Potency, µM (doses to about 38.3 µM), without a hit: top-dose activity change, negative = inhibition, hits mostly inhibitors. actives 1% (n = 220,000). AID 1461, 2008; further: potency means the concentration at half of the fitted maximal effect; on the % scale 0 is the no-effect control and ±100 the full control effect; nearly all actives have a fitted effect of over 50% in size
MBNL1-CUG inh = qHTS Assay for Inhibitors of MBNL1-poly(CUG) RNA binding. actives 0.036% (n = 280,000). TR-FRET MBNL1-His/biotin-(CUG)12 binding, 665/545 ratio. Potency, µM (highest dose often 57.5 µM), without a hit: at the top dose activity change, negative = inhibition, usual class: inhibitors; active means well fitted inhibition curve with a large enough effect in the signal ratio, with a control signal flat, not every such curve was filed as active; inconclusive means small, poorly fitted or top-dose-only effect, or effect the other way, or a change in a side signal; inactive means no such curve, though single readings can be large or run the other way; the % refers to the signal ratio; further: potency means the concentration at half of the fitted maximal effect; on the % scale 0 is the no-effect control and ±100 the full control effect
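TR-FRET between His-tagged MBNL1 and biotin-(CUG)12 RNA, detected with Tb anti-His antibody (0.055 ng/ul) and streptavidin-XL665 (5 nM), 60 min at room temperature. Compounds titrated 92 nM to 58 uM; 665/545 nm ratio normalized to buffer and complex controls.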
HttQ103 aggreg = qHTS Multiplex Assay to Identify Dual Action Probes in a Cell Model of Huntington: Aggregate Formation (GFP); Potency, µM (series often up to 46.1 µM), for the others: at the highest dose activity change, negative = inhibition, actives largely listed as inhibitors; AID 1688, 2009; PC12 HttQ103-GFP aggregates, Acumen cytometry, 40 h; actives 1.1% (n = 220,000); further: potency means the concentration at half of the fitted maximal effect; on the % scale 0 is the no-effect control and ±100 the full control effect; nearly all actives have a fitted effect of over 60% in size
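Read-out: GFP aggregate count by laser scanning cytometer (488 nm excitation, 500-530 nm emission, 1–25 µm objects >6 SD above background). Cells: PC12, inducible HTTex1-Q103-GFP, 100 nM tebufenozide; compounds titrated.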
Lamin A splicing = qHTS Assay for Modulators of Lamin A Splicing; HeLa LMNA splicing GFP/RFP minigene ratio, 48 h; Potency, µM (titrated, usually from 46.1 µM), inactives show top-dose ratio change, negative = inhibition, usual class: inhibitors; actives 0.01% (n = 200,000); active means well fitted inhibition curve with a large enough effect in the signal ratio, with a control signal flat, not every such curve was filed as active; inconclusive means small, poorly fitted or top-dose-only effect, or effect the other way, or a change in a side signal; the % refers to the signal ratio; further: potency means the concentration at half of the fitted maximal effect; on the % scale 0 is the no-effect control and ±100 the full control effect
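S3 HeLa stable clones carrying a lamin A-EGFP splicing minigene plus DsRed2 were seeded at 600 cells/well in Opti-MEM with 2% FBS, pin-dosed and incubated 48 h at 37°C. Acumen cytometry (488 nm) gave the GFP/RFP total-intensity ratio.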
CBFb-RUNX1 inh = qHTS Assay for Compounds Blocking the Interaction Between CBF-beta and RUNX1 for the Treatment of Acute Myeloid Leukemia; Runt-related transcription factor 1 (Homo sapiens) + Core-binding factor subunit beta …; AlphaScreen CBFb-His/RUNX1-biotin binding, biochemical; Potency, µM (titrated, usually from 59.8 µM), without a hit: at the top dose activity, negative = inhibition, actives largely listed as inhibitors; 230,000 tested, under 10 active; further: % of control where 0% means no effect
Target sequence (Q01196 whole entry, looked up): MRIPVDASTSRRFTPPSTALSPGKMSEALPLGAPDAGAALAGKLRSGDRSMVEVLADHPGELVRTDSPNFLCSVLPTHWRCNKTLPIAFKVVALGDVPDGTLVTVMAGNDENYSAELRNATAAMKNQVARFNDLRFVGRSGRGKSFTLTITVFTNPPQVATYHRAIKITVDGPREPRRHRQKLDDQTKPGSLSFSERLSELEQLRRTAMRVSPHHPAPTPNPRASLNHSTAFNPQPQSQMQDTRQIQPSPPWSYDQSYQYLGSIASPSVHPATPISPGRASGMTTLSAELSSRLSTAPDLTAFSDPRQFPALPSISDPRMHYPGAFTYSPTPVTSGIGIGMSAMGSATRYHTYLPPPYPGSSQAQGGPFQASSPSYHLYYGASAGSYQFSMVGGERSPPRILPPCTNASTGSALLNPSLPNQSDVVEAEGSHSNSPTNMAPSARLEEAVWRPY
Target sequence (Q13951 whole entry, looked up): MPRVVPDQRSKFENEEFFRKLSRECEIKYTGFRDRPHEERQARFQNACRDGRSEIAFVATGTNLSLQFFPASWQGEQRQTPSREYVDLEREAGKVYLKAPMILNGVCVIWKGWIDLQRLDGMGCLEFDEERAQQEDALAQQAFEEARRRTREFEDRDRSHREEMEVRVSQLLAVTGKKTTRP
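Compounds were screened at multiple concentrations against a preformed CBF-beta(His)/RUNX1(biotin) complex (30 nM of each) for 15 min at room temperature, followed by 90 min with nickel and streptavidin beads and AlphaScreen reading.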
HTT cytoprotect = qHTS Multiplex Assay to Identify Dual Action Probes in a Cell Model of Huntington: Cytoprotection (ATP); PC12 HTT-Q103 induced, cytoprotection, ATP luminescence, 40 h; Potency, µM (series often up to 56.4 µM), inactives show cytoprotection (ATP increase), hits mostly activators; actives 0.14% (n = 230,000); further: potency means the concentration at half of the fitted maximal effect; % of control where 0% means no effect; nearly all actives have a fitted effect of over 45% in size
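PC12 cells stably carrying ecdysone-inducible Htt exon 1 (Q103)–GFP were induced with 100 nM tebufenozide (final) alongside library compounds in a dose series. Cytoprotection was scored as retained ATP by ATPlite luminescence.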
MBNL1-CUG FRET = qHTS Assay for Inhibitors of MBNL1-poly(CUG) RNA binding: Initial hit validation from the primary screen | Potency, µM (top dose mostly 57.6 µM), for the others: top-dose activity change, negative = inhibition, most hits filed as inhibitors | actives 50% (n = 140) | shares compounds with MBNL1-CUG inh | TR-FRET MBNL1-His / biotin-(CUG)12 binding, 60 min
MBNL1 AlphaScrn = qHTS Assay for Inhibitors of MBNL1-poly(CUG) RNA binding: Initial hit validation in AlphaScreen assay for MBNL1-(CUG)12 binding. AlphaScreen MBNL1-His / biotin-(CUG)12 binding. shares compounds with MBNL1-CUG inh. Potency, µM (series often up to 57.7 µM), without a hit: top-dose activity, negative = inhibition, actives largely listed as inhibitors. AID 493205, 2011. actives 30% (n = 140)
Menin-MLL HTRF = qHTS Assay for Inhibitors of MBNL1-poly(CUG) RNA binding: Counterscreen HTRF assay | shares compounds with MBNL1-CUG inh | His-Menin/biotin-MLL peptide TR-FRET counterscreen | Potency, µM (series often up to 57.6 µM), inactives show top-dose activity, negative = inhibition, usual class: inhibitors | actives 20% (n = 120) | AID 651843, 2012
The depositor's hits bear a star; ? = inconclusive; · = no result shown; [ ] = remark or other dose. Unless noted, the call rests on the fitted dose curve; in most records, active means well fitted curve in the direction sought with a large enough effect; inconclusive means small, poorly fitted or top-dose-only effect, or another doubt; inactive means no such curve, though single readings can be large; an effect the other way counts as inactive or inconclusive.

SMILES | NPSR antagonist | MBNL1-CUG inh | HttQ103 aggreg | Lamin A splicing | CBFb-RUNX1 inh | HTT cytoprotect | MBNL1-CUG FRET | MBNL1 AlphaScrn | Menin-MLL HTRF
N#Cc1c(N2CCCC2)nc(N)c2c(N)nc(N3CCCC3)cc12 | -7%[46.1 µM] | · | -6% | -3% | ? | 4%[10 µM] | 5.2µM* | 0.65µM* | 22%
O=C(O)/C=C\[C@H](O)c1ccc(Cl)cc1 | · | · | · | · | · | -18%[1.9 µM] | · | · | ·
COc1ccc(CCC(=O)NCc2nc3cccnc3n2Cc2ccc(OC)cc2)cc1 | · | · | · | 1%[46 µM] | · | · | · | · | ·
CCOC(=O)C1(CCOc2ccccc2)CCN(Cc2ccc(-n3cccn3)cc2)CC1 | 33% | 11µM* | 25%[9.22 µM] | · | -3% | 30%[10 µM] | 6.5µM* | ? | -46%
CCOC(=O)C1(N(CC)CC)Sc2cc(C)ccc2NC1=O (configuration not stated) | -26%[46.1 µM] | -14% | 13% | 2% | -4% | -36% | · | · | ·
Cc1sc(NC(=O)c2ccco2)c(CN2CCC(C)CC2)c1C | ? | 0% | -14% | 11% | -4% | -1% | · | · | ·
c1csc(-c2nn3c(-c4ccncc4)nnc3s2)c1 | -13%[46.1 µM] | 5% | 1% | 8% | 5% | 0%[0.074 µM] | · | · | ·
NCCc1nc(-c2nc(C(=O)O)cs2)cs1 | · | · | · | · | · | 8%[10 µM] | · | · | ·
CCOC(=O)CCCCC(=O)c1[nH]c(=O)[nH]c1C[n+]1ccccc1 | 25% | 32µM* | 6% | -2%[46 µM] | -8% | 10% | 16µM* | 3.3µM* | ?
O=C(OCC1OC(OC(=O)c2cc(O)c(O)c(OC(=O)c3cc(O)c(O)c(O)c3)c2)[C@@H](OC(=O)c2cc(O)c(O)c(OC(=O)c3cc(O)c(O)c(O)c3)c2)C(OC(=O)c2cc(O)c(O)c(OC(=O)c3cc(O)c(O)c(O)c3)c2)C1OC(=O)c1cc(O)c(O)c(OC(=O)c2cc(O)c(O)c(O)c2)c1)c1cc(O)c(O)c(OC(=O)c2cc(O)c(O)c(O)c2)c1 (some centres not stated) | · | · | 11% | ? | · | -69% | 0.41µM* | 0.029µM* | ·
O=C(O)C1Nc2c(O)cccc2C2C=CCC12 (configuration not stated) | -7%[46.1 µM] | · | -26% | -6% | · | 30%[10 µM] | 10µM* | 2.1µM* | 5%
CC(=O)Nc1nc(-c2ccc(Cl)cc2)nc(C)c1C(C)=O | ? | 25µM* | -12% | -14% | 19% | -2%[10 µM] | ? | ? | ?
CC(=O)c1cccc(NC(=O)Nc2cccnc2)c1 | -7%[46.1 µM] | 25µM* | 7.9µM* | 9% | -9% | 10%[0.074 µM] | 26µM* | 2% | ?
COc1ccc2cc(C(N)=O)c(=Nc3ccccc3)oc2c1 | 18% | 0% | -18% | · | -6% | -1% | · | · | ·
Cc1ccc(NC(=O)Nc2ccc(C(=O)N3CCOCC3)cc2)cc1 | -2%[46.1 µM] | -1% | -17% | ? | 3% | 1% | · | · | ·
C=C(C(C)=O)C(O)c1cccc(OC)c1 (configuration not stated) | · | · | · | · | -9% | 24% | · | · | ·
CCN(CC)Cc1c(O)ccc2c(=O)c(-c3ccccc3)coc12 | · | 3% | · | · | · | · | · | · | ·
O=C(NC1(O)C(=O)c2ccccc2C1=O)c1ccccc1 | 6%[46.1 µM] | · | ? | -5% | 8% | 12%[10 µM] | 21µM* | 13µM* | 1%
NCCCC(N)CC(=O)NC1CNC(=O)C(C2CC(O)N=C(N)N2)NC(=O)/C(=C/NC(N)=O)NC(=O)C(CO)NC(=O)C(CO)NC1=O (configuration not stated) | · | · | -18% | -7% | · | 6% | ? | ? | ·
Cn1nccc1NC(=O)Nc1cccc(Cl)c1 | 2% | 32µM* | -27%[9.22 µM] | · | 9% | 4%[10 µM] | ? | ? | 33µM*
CC(C)c1ccccc1S(=O)(=O)c1cc(N)c2ncccc2c1[N+](=O)[O-] | · | · | · | · | -24% | 7.9µM* | · | · | ·
C=C(COC)C1=CCC(C(=O)OC)(C(=O)OC)[C@@H](C[N+](=O)[O-])c2ccccc21 | · | · | · | · | 11% | 13% | · | · | ·
CC(=O)O[C@@H]1CC[C@@]2(C)[C@H](C1)[C@H](OC(C)=O)C[C@@H]1[C@@H]2C[C@H]2[C@@H]3CN4C[C@H](C)CC[C@H]4[C@H](C)[C@H]3CC[C@@]12O | · | · | · | · | -1% | · | · | · | ·
CC(C)[C@@H]1O[C@H](/C=C\c2ccccc2)OCC1(C)C | · | · | · | · | · | -8%[10 µM] | · | · | ·
CCn1cc(C(=O)NCc2ccco2)c(=O)c2cc(S(=O)(=O)N3CCCCCC3)ccc21 | ? | -8% | 13µM* | ? | -3% | -95%[10 µM] | · | · | ·
O=C(Nc1cc(F)ccc1F)N1CCC(CN2CCCC2)CC1 | · | · | · | -8%[46 µM] | · | · | · | · | ·

High-throughput results: PubChem, National Center for Advancing Translational Sciences (NCATS)
